S1P2 blocker: human S1P2 receptor antagonists, primary screen, cell-based | inhibition, % at 5 µM | cell-based S1P2 antagonist assay, inhibition at 5 uM | AID 736, 2007 | 97,000 compounds, 0.21% hits; in the data active means inhibition above about 45%;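 further: CRE beta-lactamase reporter cells expressing human S1P2 stimulated with S1P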
Target sequence (O95136 whole entry, looked up): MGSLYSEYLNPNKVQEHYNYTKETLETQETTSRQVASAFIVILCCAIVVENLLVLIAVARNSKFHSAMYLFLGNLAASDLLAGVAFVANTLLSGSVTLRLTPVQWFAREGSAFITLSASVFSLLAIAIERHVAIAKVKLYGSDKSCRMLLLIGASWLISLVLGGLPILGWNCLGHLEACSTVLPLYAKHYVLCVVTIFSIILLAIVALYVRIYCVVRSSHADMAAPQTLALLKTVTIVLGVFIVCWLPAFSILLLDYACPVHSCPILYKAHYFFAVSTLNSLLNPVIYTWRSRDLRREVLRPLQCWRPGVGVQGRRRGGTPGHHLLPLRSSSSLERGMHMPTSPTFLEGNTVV
GALR2 agonist: GALR2 receptor agonists, primary screen, cell-based. Galanin receptor type 2 (Homo sapiens), O43603. GALR2-expressing cells, agonist activation read-out. activation, % (no concentration beside the values). 140,000 compounds, 0.48% hits; in the data active means activation above about 5%, passing the limit was not always enough
GALR2 antag: GALR2 antagonists in receptor-expressing cells, primary screen; Galanin receptor type 2 (Homo sapiens), O43603; antagonist mode; inhibition, % at 4 µM; 140,000 compounds, 0.39% hits; AID 828, 2007; in the data active means inhibition above about 27%;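 further: cells stimulated with galanin 1-16 at roughly its EC80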
hDAT+cocaine: changed hDAT dopamine uptake under cocaine IC80, either direction, primary screen, cocaine antagonist project, cell-based, LLC-PK1 hDAT, [14C]-dopamine uptake, MLSMR; Sodium-dependent dopamine transporter (Homo sapiens), Q01959; LLC-PK1 hDAT cells, [14C]-dopamine uptake with cocaine IC80; actives deviate in either direction; B-score at 10 µM; 110,000 compounds, 1.3% hits; AID 449768, 2010;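 active means Z score or B-score, a plate-position-corrected score, falls beyond the plate's 99.7% confidence bounds, in either direction; inactive means both scores lie inside the 99.7% bounds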
S1P2 ag: S1P2 receptor agonists, primary screen, cell-based; Sphingosine 1-phosphate receptor 2 (Homo sapiens), O95136; S1P2-expressing cell line, agonist reporter read-out; activation, % at 4.5 µM; 97,000 compounds, 0.46% hits; in the data active means activation above about 16%
Large screens that a line does not name were inactive. Shown are actives, neighbours in structure and some others; about 2.1% of the full set was active somewhere.

CC1CCCN(C(=O)CSc2nnc3n(C4CCCC4)c(=O)c4ccccc4n23)C1 (configuration not stated)	hDAT+cocaine 3.1
O=C(Nc1ccccn1)C(F)(F)C(F)(F)C(F)(F)C(F)(F)C(=O)Nc1ccccn1	none (no result: S1P2 blocker, hDAT+cocaine, S1P2 ag)
CCCNC(=O)c1c(N)n(-c2cc(OC)cc(OC)c2)c2nc3ccccc3nc12	GALR2 agonist 14 (no result: S1P2 blocker, S1P2 ag)
CCOC(=O)c1c(N2C(=O)C3C4C=CC(O4)C3C2=O)sc2c1CCCC2 (configuration not stated)	none (no result: hDAT+cocaine)
COc1ccc(Oc2nc3ccccc3nc2C(F)(F)F)cc1	none
COc1ccccc1CNC(=O)c1cnc2ccccn2c1=O	hDAT+cocaine 3.5 (no result: S1P2 blocker, S1P2 ag)
Cc1nnc(SCC(=O)c2ccccc2)n1Cc1ccccc1	none (no result: S1P2 blocker, hDAT+cocaine, S1P2 ag)
CN1CCN(/N=C/c2nc(-c3ccccc3)n3ccccc23)CC1	none (no result: S1P2 blocker, hDAT+cocaine, S1P2 ag)
N=c1c(-c2nc3ccccc3[nH]2)cc(C(=O)c2ccco2)nn1-c1ccccc1	none (no result: S1P2 blocker, hDAT+cocaine, S1P2 ag)
Cc1noc2ncnc(Sc3c(Cl)cccc3Cl)c12	S1P2 blocker 47.9
CCCSc1ccc(-c2nn(-c3ccccc3)cc2/C=C(/C#N)C(=O)NCCCOC)cc1	none (no result: S1P2 blocker, hDAT+cocaine, S1P2 ag)
C/C(=N\NC(=O)c1ccccc1O)C1C(=O)c2ccccc2C1=O	hDAT+cocaine -3.7
CCCCCCNC(=O)N[C@@H](C(=O)NCCC[C@H]1CN2C(=NC[C@@H]2Cc2ccccc2)N1CCc1cccc(OC)c1)C(C)C	hDAT+cocaine -3 (no result: S1P2 blocker, GALR2 agonist, GALR2 antag, S1P2 ag)
OC1CN=C2C=CC=CN2C1 (configuration not stated)	none
COc1cccc(N=Cc2c[nH][nH]c2=O)c1	hDAT+cocaine -7.7
O=C(Nc1ccc(Oc2nnc(-c3ccccc3)c3ccccc23)cc1)c1ccccc1	none (no result: S1P2 blocker, hDAT+cocaine, S1P2 ag)
Cc1ccc(Cn2nnc3c(=O)[nH]c(C4CCN(S(=O)(=O)c5ccccc5)CC4)nc32)cc1	hDAT+cocaine 2.9
CSC(=NC1CCCCC1)NS(=O)(=O)c1ccccc1	none (no result: S1P2 blocker, S1P2 ag)
O=C1CN2Cc3c(ccc(Cl)c3Cl)N=C2N1	none (no result: S1P2 blocker, GALR2 agonist, GALR2 antag, S1P2 ag)
CN(c1ccc(OCC(=O)N2CCCCC2)cc1)S(=O)(=O)c1cccs1	hDAT+cocaine 3 (no result: S1P2 blocker, S1P2 ag)
CC(=O)c1cccc(NC(=O)C(OC(=O)/C=C/c2ccc3c(c2)OCO3)c2ccccc2)c1 (configuration not stated)	none
CCn1nc(NC(=O)c2ccncc2)c2cc3ccc(C)cc3nc21	none
CCCCn1nc(NC(=O)c2cccs2)c2cc3cc(OC)ccc3nc21	GALR2 agonist 6.8
Nc1c(C(=O)NCc2ccc(F)cc2)c2nc3ccccc3nc2n1CCCN1CCOCC1	GALR2 agonist 41, S1P2 ag 45
Oc1c(Cl)cc(Cl)cc1Sc1cc(Cl)cc(Cl)c1O	hDAT+cocaine -4.27 (no result: S1P2 blocker, S1P2 ag)
[O-][n+]1c2c(c3c4non(O)c4ccc31)CCCC2	none
CCn1nc(NC(=O)c2ccncc2)c2cc3cc(C)ccc3nc21	hDAT+cocaine 2.2
Fc1ccc(CNC(=S)Nc2ccc(OC(F)F)cc2)cc1	none (no result: S1P2 blocker, hDAT+cocaine, S1P2 ag)
Cc1nn(-c2ccc(F)cc2)c(Cl)c1/C=C1\C(=O)Nc2ccccc21	none (no result: S1P2 blocker, hDAT+cocaine, S1P2 ag)
CCCCn1c(NC(=O)c2ccccc2Cl)c(C#N)c2nc3ccccc3nc21	GALR2 agonist 7.3
Cc1cccc(OCCCC(=O)N2CCCc3ccccc32)c1C	none
CCOC(=O)Nc1c(C(=O)OC)[nH]c2cccc(OC)c12	none
CC(C)c1ccc2[nH]c(O)c(N=NC(=O)c3ccc(CSc4nncn4C)cc3)c2c1	GALR2 agonist 5.1 (no result: S1P2 blocker, hDAT+cocaine, S1P2 ag)
CCOC(=O)c1sc(NS(=O)(=O)c2ccccc2Cl)nc1C	none
COc1ccc(C(=O)OCCNC(=O)c2c(Cl)nc3ccccn23)cc1	S1P2 ag 21
O=C(c1ccc(Br)o1)N1CCN(c2ccccc2F)CC1	none
CC(C)Cn1c(N)c(C(=O)CSc2ccc3c(c2)OCCO3)c(=O)n(C)c1=O	S1P2 blocker 54
Cc1nc(-c2ccc(NC(=O)C3CCCCC3)cc2)cs1	none
CCCNC(=O)CN(c1cccc(F)c1)S(C)(=O)=O	none (no result: S1P2 blocker, hDAT+cocaine, S1P2 ag)
